Test [1] in a line: qHTS assay to identify small molecule agonists of the estrogen receptor beta (ER-beta) signaling pathway - cell viability counter screen (AID 1259380). Further: nearly all actives have a fitted effect of over 30% in size. Further: potency means the concentration at half of the fitted maximal effect. An outline of the steps:
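Viability of ER-beta-UAS-bla HEK293T cells was determined by CellTiter-Glo luminescence following 16 hr treatment with test compounds at 37C.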
On the technique in general: qHTS replaces the single test concentration by a dilution series.

Test [2] is described as follows: qHTS assay to identify small molecule antagonists of the estrogen receptor beta (ER-beta) signaling pathway - cell viability counter screen (AID 1259382).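 Further: HEK293T cells carrying ER-beta-UAS-bla reporter stimulated with estradiol; series mostly up to about 92 µM; nearly all actives have a fitted effect of over 55% in size.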 In a few lines: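 Tox21 10K library tested in qHTS format on ER-beta-bla HEK293T cells stimulated with 1nM E2; 16 hr treatment at 37C. Same-well CellTiter-Glo luminescence served as the cell viability measure.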

Test [3] concerns the target Estrogen receptor (Homo sapiens) (UniProt P03372). The test is described as follows: qHTS assay to identify small molecule agonists of the estrogen receptor alpha (ER-alpha) signaling pathway in the presence of an antagonist (AID 1259383; calls by dose curve; further: top concentration of the series differs between compounds; nearly all actives have a fitted effect of over 15% in size). An outline of the steps:
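In VM7Luc4E2 cells, 4,000 per well, compounds at 15 concentrations were co-incubated 22hr at 37C with 10.0nM final ICI-182,780. Luminescence from the stably transfected 4×ERE-luciferase reporter was recorded 30min after ONE-Glo addition.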

A short description of test [4]: qHTS assay to identify small molecule agonists of the estrogen receptor alpha (ER-alpha) signaling pathway in the presence of an antagonist - cell viability counter screen (AID 1259386).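 Further: cells exposed to compounds for 22 h at 37 °C before the viability read; nearly all actives have a fitted effect of over 30% in size.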 Further: potency means the concentration at half of the fitted maximal effect. An outline of the steps: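 Fluorescent CellTiter-Fluor viability signal from VM7Luc4E2 cells, with the reagent added during the final hour of a 22hr compound exposure at 37C in the presence of 10.0nM ICI-182,780.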

For test [5], the target named is Progesterone receptor (Homo sapiens) (UniProt P06401). The test can be described thus: qHTS assay to identify small molecule agonists of the progesterone receptor (PR) signaling pathway (AID 1346784; calls by dose curve; further: nearly all actives have a fitted effect of over 30% in size). An outline of the steps:
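Compounds were tested for PR agonism in HEK 293T cells bearing a beta-lactamase gene under UAS control. Treatment lasted 16 hr at 37C; signal came from fluorescence of a FRET substrate.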

Test [6] in a line: qHTS assay to identify small molecule antagonists of the TGF-beta/Smad signaling pathway - cell viability counter screen (AID 1346824). Further: nearly all actives have a fitted effect of over 50% in size. An outline of the steps:
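SBE-bla HEK 293T cells were plated overnight at 37 C, then given compounds in DMSO plus TGF-beta1 (added as 0.25 ng/mL solution) for 5 hr. After the bla read, CellTiter-Glo was added to the same wells and luminescence read after 30 min at room temperature.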

A short description of test [7]: qHTS assay to identify small molecule agonists of the TGF-beta/Smad signaling pathway - cell viability counter screen (AID 1346829). Further: top concentration of the series differs between compounds; nearly all actives have a fitted effect of over 45% in size. In a few lines:
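CellTiter-Glo luminescence readout; SBE-bla HEK 293T cells, overnight plating, compound 5 hr at 37 C/5% CO2, then bla substrate 2 hr RT, then CellTiter-Glo 30 min RT.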

Test [8] is described as follows: qHTS assay to identify small molecule agonists of the TGF-beta/Smad signaling pathway (AID 1346859; active means well fitted activation curve with a large enough effect in the signal ratio in the repeat runs, not every such curve was filed as active; the % refers to the signal ratio; further: series mostly up to about 77 µM). An outline of the steps: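 Each well held 4,000 SBE-bla HEK 293T cells incubated overnight before compound addition; 5 hr later the cleavable FRET substrate went on for 2 hr at room temperature, and fluorescence was read at two emissions.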
Test [9] in a line: Human pregnane X receptor (PXR) small molecule agonists, qHTS cell viability counter screen (AID 1346977). Further: nearly all actives have a fitted effect of over 50% in size. Further: potency means the concentration at half of the fitted maximal effect. In a few lines:
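Tox21 qHTS format; PXR-Luc HepG2, 2,000/well, charcoal-stripped FBS 5%. Cpd exposure 24hr. Read: CellTiter-Fluor fluorescence, multiplexed with luciferase.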

Test [10] in a line: qHTS assay to identify small molecule agonists of the androgen receptor (AR) signaling pathway in the presence of an antagonist - cell viability counter screen (AID 1259379). Further: nearly all actives have a fitted effect of over 25% in size. Further: potency means the concentration at half of the fitted maximal effect. An outline of the steps:
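In MDA-kb2 cells (human breast carcinoma, MMTV-luciferase), compounds at 15 concentrations plus 3.0uM nilutamide; 16 hr, 37C, 0% CO2; CellTiter-Fluor fluorescence read for viability.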

Test [11] can be described thus: qHTS assay to identify small molecule agonists or antagonists of the thyroid stimulating hormone receptor (TSHR) signaling pathway - wild type cell line counter screen (AID 1259384; calls by dose curve). An outline of the steps: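 Wild-type HEK293 cells were plated 18 h at 37 C/5% CO2, pin-dosed with compound plus Ro20-1724 medium, held 30 min at room temperature, then given cAMP-d2 and anti-cAMP-cryptate; fluorescence was read after 1 h. Fifteen concentrations, triplicate.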

The target in test [12] is Thyrotropin receptor (Homo sapiens) (UniProt P16473). The test can be described thus: qHTS assay to identify small molecule antagonists of the thyroid stimulating hormone receptor (TSHR) signaling pathway (AID 1259385; calls by dose curve; further: nearly all actives have a fitted effect of over 20% in size). An outline of the steps:
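TSHR-HEK293 cells were plated and held 18 h at 37C/5% CO2, then given compound plus Ro20-1724 and stimulated with TSH at 1.5 ng/mL final. After 30 min at room temperature, cAMP was detected with cAMP-d2/anti-cAMP-cryptate (1 h) by fluorescence.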

A short description of test [13]: qHTS assay to identify small molecule antagonists of the progesterone receptor (PR) signaling pathway - cell viability counter screen (AID 1346798). Further: series mostly up to about 92 µM; nearly all actives have a fitted effect of over 50% in size. An outline of the steps: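 Following a 4 hr attachment, PR-UAS-bla HEK293T cells in charcoal-stripped FBS medium were exposed to compounds with R5020 for 16 hr; CellTiter-Glo was added and luminescence read after 30 min at room temperature.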

The nature of test [14]: qHTS assay to identify small molecule agonists of the progesterone receptor (PR) signaling pathway - cell viability counter screen (AID 1346799; calls by dose curve; further: nearly all actives have a fitted effect of over 45% in size). An outline of the steps:
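Here, 3,000 PR-UAS-bla HEK293T cells per well were treated with compounds for 16 hr after a 6 hr preincubation at 37C and 5% CO2; cell viability is the CellTiter-Glo luminescence signal.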

The target in test [15] is Thyrotropin-releasing hormone receptor (Homo sapiens) (UniProt P34981). The test can be described thus: qHTS assay to identify small molecule antagonists of the thyrotropin-releasing hormone receptor (TRHR) signaling pathway (AID 1346877; active means well fitted inhibition curve with a large enough effect in the repeat runs, not every such curve was filed as active; further: series mostly up to about 51 µM). In a few lines: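 In this cell-based calcium flux format, HEK293 cells expressing TRHR received test compound for 5 min before the agonist TRH (1 nM final). Dye loading lasted 2 h at 37 °C.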

Test [16] has the same target. The test is described as follows: qHTS assay to identify small molecule agonists of the thyrotropin-releasing hormone receptor (TRHR) signaling pathway (AID 1346891; calls by dose curve; further: series mostly up to about 58 µM). In a few lines:
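Screening of agonists relied on calcium signalling in HEK293 cells expressing human TRHR: dye loading 2 h at 37 °C preceded compound addition and a 3-min fluorescence time course.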

Test [17] deals with Progesterone receptor (Homo sapiens) (UniProt P06401). The test can be described thus: qHTS assay to identify small molecule antagonists of the progesterone receptor (PR) signaling pathway (AID 1346795; active means well fitted inhibition curve with a large enough effect in the signal ratio in the repeat runs, not every such curve was filed as active; the % refers to the signal ratio; further: potency means the concentration at half of the fitted maximal effect). An outline of the steps: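 In HEK293T cells bearing the PR-UAS-bla reporter, compound effects on promegestone-driven (1 nM) beta-lactamase expression are assessed after 16 hr using a fluorescent FRET substrate incubated 2 hr at room temperature.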

Test [18] addresses Androgen receptor (Homo sapiens) (UniProt P10275). The test is described as follows: qHTS assay to identify small molecule agonists of the androgen receptor (AR) signaling pathway in the presence of an antagonist (AID 1259381; calls by dose curve; further: nearly all actives have a fitted effect of over 15% in size; further: potency means the concentration at half of the fitted maximal effect). An outline of the steps: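 Here, 15-concentration compound series were pin-transferred onto MDA-kb2 MMTV-luciferase cells already dosed with nilutamide (3.0uM final). After 16hr at 37C, ONE-Glo was added and luminescence read 30min later at room temperature.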

Where “and” joins values, the source holds several entries; their conditions need not be identical. Equal entries are not always repeated. Inconclusive results are not listed. A structure can be active in one record and inactive in another. Calls of active or inactive are those of the source. Unless noted, the call rests on the fitted dose curve; in most records, active means well fitted curve in the direction sought with a large enough effect in the repeat runs; inconclusive means weak or mixed curves; inactive means no such curve, though single readings can be large; an effect the other way counts as inactive or inconclusive.

Progesterone receptor (Homo sapiens), sequence (P06401 whole entry, looked up): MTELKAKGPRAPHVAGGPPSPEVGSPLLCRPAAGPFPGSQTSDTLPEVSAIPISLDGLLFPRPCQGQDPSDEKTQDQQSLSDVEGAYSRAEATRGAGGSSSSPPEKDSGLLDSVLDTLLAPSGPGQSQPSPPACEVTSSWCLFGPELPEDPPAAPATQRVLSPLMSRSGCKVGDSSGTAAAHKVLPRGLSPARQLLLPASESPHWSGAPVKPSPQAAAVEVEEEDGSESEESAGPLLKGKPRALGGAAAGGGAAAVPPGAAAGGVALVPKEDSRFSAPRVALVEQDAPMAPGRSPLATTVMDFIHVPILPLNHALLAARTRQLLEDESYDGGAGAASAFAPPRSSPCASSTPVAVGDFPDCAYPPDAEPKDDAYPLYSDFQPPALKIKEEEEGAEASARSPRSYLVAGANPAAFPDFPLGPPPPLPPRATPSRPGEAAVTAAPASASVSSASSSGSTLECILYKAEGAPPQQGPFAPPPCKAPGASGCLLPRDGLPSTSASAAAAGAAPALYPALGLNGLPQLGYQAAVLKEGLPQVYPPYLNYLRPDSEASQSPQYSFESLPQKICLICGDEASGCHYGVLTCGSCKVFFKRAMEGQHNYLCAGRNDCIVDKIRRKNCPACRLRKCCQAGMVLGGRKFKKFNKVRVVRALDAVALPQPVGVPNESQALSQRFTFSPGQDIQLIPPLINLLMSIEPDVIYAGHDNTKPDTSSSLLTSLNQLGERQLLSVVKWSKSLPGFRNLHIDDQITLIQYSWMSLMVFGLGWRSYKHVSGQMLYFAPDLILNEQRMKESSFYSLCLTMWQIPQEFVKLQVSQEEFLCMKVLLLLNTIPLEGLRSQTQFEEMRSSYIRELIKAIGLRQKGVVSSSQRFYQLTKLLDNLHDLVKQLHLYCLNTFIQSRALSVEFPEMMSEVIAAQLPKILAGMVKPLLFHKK
Androgen receptor (Homo sapiens), sequence (P10275 whole entry, looked up): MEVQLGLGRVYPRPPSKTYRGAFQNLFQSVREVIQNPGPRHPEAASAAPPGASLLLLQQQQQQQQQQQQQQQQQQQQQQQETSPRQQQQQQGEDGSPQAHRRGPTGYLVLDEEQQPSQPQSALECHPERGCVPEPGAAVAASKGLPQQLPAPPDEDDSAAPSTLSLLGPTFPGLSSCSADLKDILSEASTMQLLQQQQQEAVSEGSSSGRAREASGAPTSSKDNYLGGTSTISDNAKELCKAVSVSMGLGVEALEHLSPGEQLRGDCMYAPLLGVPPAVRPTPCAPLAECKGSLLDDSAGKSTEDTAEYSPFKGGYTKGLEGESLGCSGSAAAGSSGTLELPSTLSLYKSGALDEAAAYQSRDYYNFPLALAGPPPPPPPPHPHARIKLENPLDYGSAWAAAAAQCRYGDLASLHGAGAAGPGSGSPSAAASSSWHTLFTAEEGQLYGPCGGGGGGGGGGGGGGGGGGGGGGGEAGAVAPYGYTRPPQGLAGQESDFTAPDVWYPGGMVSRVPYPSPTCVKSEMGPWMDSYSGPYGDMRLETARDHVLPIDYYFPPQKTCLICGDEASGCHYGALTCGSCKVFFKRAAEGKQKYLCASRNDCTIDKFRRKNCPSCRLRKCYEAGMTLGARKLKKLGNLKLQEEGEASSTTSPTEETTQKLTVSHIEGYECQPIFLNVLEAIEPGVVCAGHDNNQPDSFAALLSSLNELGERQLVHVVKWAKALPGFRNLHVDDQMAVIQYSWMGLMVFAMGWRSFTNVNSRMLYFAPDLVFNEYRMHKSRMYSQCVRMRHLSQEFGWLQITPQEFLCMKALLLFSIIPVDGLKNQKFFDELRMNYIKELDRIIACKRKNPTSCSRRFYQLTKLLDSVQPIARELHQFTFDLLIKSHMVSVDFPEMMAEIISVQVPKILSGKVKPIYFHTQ
Thyrotropin-releasing hormone receptor (Homo sapiens), sequence (P34981 whole entry, looked up): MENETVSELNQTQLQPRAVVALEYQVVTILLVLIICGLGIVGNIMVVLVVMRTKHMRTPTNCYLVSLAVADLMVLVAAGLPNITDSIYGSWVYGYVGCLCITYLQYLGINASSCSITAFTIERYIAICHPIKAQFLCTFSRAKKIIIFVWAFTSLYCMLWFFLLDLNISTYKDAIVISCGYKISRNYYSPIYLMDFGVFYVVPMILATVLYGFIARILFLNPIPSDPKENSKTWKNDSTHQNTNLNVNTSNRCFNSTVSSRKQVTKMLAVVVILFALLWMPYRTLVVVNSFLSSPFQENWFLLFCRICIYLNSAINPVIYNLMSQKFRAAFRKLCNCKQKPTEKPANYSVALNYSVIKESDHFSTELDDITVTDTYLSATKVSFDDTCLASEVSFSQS
Thyrotropin receptor (Homo sapiens), sequence (P16473 whole entry, looked up): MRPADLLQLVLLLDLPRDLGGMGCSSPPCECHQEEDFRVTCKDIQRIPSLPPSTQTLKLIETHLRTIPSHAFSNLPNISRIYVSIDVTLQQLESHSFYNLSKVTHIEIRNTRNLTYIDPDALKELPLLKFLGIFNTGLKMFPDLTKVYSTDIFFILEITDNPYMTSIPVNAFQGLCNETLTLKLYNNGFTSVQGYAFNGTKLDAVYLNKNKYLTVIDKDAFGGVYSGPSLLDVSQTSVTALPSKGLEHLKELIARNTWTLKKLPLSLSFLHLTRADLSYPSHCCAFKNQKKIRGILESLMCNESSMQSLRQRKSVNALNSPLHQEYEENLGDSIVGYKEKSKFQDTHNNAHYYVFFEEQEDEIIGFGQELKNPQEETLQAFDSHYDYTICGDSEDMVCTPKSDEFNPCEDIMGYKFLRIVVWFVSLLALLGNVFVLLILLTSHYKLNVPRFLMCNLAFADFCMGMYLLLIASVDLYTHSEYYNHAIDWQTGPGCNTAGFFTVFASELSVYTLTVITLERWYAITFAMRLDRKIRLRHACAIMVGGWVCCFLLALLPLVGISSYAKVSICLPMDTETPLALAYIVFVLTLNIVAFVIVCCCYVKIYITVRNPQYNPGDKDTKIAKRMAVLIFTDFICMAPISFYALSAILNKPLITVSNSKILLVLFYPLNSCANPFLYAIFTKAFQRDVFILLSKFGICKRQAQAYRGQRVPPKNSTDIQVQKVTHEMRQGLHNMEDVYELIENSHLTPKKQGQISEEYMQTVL
Estrogen receptor (Homo sapiens), sequence (P03372 whole entry, looked up): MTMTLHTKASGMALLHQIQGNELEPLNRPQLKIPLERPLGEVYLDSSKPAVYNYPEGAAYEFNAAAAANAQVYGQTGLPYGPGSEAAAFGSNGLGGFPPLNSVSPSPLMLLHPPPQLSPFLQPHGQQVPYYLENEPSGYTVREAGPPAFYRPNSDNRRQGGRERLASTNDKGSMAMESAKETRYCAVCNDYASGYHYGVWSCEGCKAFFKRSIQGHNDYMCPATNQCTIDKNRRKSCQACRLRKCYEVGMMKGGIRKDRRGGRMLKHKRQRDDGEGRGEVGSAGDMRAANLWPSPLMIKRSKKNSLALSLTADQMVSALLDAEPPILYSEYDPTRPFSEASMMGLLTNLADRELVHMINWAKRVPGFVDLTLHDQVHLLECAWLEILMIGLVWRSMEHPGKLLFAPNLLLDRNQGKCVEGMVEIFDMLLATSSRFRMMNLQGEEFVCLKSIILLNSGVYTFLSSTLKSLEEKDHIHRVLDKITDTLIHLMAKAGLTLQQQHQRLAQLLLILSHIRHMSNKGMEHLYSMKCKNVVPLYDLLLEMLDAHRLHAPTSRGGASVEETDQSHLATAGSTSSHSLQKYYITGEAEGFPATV

As for `C[C@]12CCC(=O)C(O)=C1CC[C@@H]1[C@@H]2CC[C@]2(C)C(=O)CC[C@@H]12`, the Potency in test [1] was 24.3 µM (active). The Potency entry in test [2], in test [3], in test [4], in test [5], in [6] and in test [7] was “inactive” throughout. Moreover, the Potency entry in [9] was “inactive”. Also, the result in [8] was inactive.

Take `c1ccc(-c2cccc(-c3ccccc3)c2)cc1`: the Potency entry in test [10], in [2], in [3], in test [4], in test [5] and in [13] was “inactive” each time. Further, the Potency entry in test [14], in test [6], in [7], in test [15], in test [16] and in test [9] was “inactive” throughout. In addition, the Potency in test [1] is 19.5 µM (active) and 30.6 µM (active). In addition, the compound was classed as inactive in test [11], in test [12] and in test [8].

Turning to `C=CCc1ccc2c(c1)OCO2`, the Potency entry in test [1], in test [4], in [5], in test [17], in test [13] and in test [14] was “inactive” in each case. Further, the Potency entry in [7] and in test [9] was “inactive” throughout. Besides, the compound was classed as inactive in test [11] and in [12].

For the compound `Nc1ccc(Cl)cc1N`, the Potency entry in test [10], in [5], in test [13], in [14], in test [6] and in test [7] was “inactive” each time. Moreover, the Potency result in [15], in [16] and in test [9] was “inactive” in each case. Besides, the Potency is 54.5 µM (active) in test [1] and 4.86 µM (active) in test [18]. In addition, the compound was classed as inactive in test [11] and in [12].

For `Oc1c(Cl)c(Cl)c(Cl)c(Cl)c1Cl`, the Potency result in test [1], in [3], in test [5], in test [13], in test [6] and in test [7] was “inactive” in each case. The Potency entry in test [15] and in [16] was “inactive” throughout. Also, the compound was called inactive in test [11] and in test [12]. Moreover, the Potency in [17] was 59.9 µM (active) and 48.6 µM (active).

In the case of `COP(=O)(OC)OC`, the Potency entry in [1], in test [18], in test [3], in test [4], in test [5] and in test [17] was “inactive” throughout. Further, the Potency entry in test [13], in test [14], in test [6], in [7], in [15] and in test [16] was “inactive” each time. The call in test [11] and in test [12] was inactive. Besides, the Potency in [9] was 44.7 µM (active) and inactive.

In the case of `C=C(C)[C@H]1Cc2c(ccc3c2O[C@@H]2COc4cc(OC)c(OC)cc4[C@@H]2C3=O)O1`, the Potency in test [10] was 55.2 nM (active) and 38.6 nM (active) and 47.3 nM (active); in test [4] it was 2.77 µM (active) and 96.9 nM (active) and 188 nM (active); in test [17] it was 19.6 µM (active) and 9.69 µM (active) and 11.9 µM (active); in test [9], 112 nM (active) and 2.17 µM (active) and 298 nM (active). The Potency entry in [1], in test [18], in [2], in test [5], in test [7] and in [15] was “inactive” each time. Further, in test [16], the Potency result was “inactive”. In addition, the result in test [11] and in [12] was inactive.

On to `CCCCCCCCC(=O)NCc1ccc(O)c(OC)c1`, for which the Potency result in test [10], in [1], in [2], in [3], in [5] and in test [7] was “inactive” in each case. Further, the Potency result in test [9] was “inactive”. Also, the compound was classed as inactive in [11] and in test [12]. For the same compound, the Potency in test [17] was 48.6 µM (active).

Consider `O=C(O)CC[N+](=O)[O-]`, for which the Potency entry in [10], in test [1], in test [18], in test [2], in test [5] and in test [17] was “inactive” each time. Also, the Potency result in test [13], in test [6], in test [7] and in test [9] was “inactive” each time. Besides, the compound was classed as inactive in test [8].

For the compound `N#CCCCl`, the Potency entry in test [1], in test [2], in test [4], in test [5], in test [17] and in test [13] was “inactive” in each case. The Potency entry in test [14], in test [6], in test [7] and in test [9] was “inactive” each time. For the same compound, the result in test [11], in test [12] and in [8] was inactive.

As to `CNC(=O)Oc1cccc2c1OC(C)(C)O2`, the Potency entry in test [10], in [1], in test [2], in [3], in test [5] and in [17] was “inactive” in each case. For the same compound, the Potency result in test [13], in test [6], in [7], in test [15], in test [16] and in test [9] was “inactive” in each case. Besides, the compound was classed as inactive in [11] and in test [12].

Consider `Oc1cc(Cl)ccc1Cl`, for which the Potency result in [10], in test [1], in [5], in test [17], in test [13] and in test [6] was “inactive” in each case. Besides, the Potency entry in test [7], in test [15], in test [16] and in [9] was “inactive” each time. Besides, the result in [11], in [12] and in test [8] was inactive.

`COc1ccc(C(CN(C)C)C2(O)CCCCC2)cc1` (stereo unspecified): the Potency result in test [10], in [1], in test [2], in test [4], in [5] and in test [17] was “inactive” each time. Moreover, the Potency result in test [13], in test [6], in [7] and in [9] was “inactive” each time. The compound was classed as inactive in test [11], in test [12] and in test [8].
